Measured values from PubChem BioAssay (NCATS).
Inconclusive results are not listed. Unmarked numbers belong to inactive results. Calls of active or inactive are those of the source. Calls come from the whole dose curve; as a rule, active = well fitted inhibition curve with a large enough effect; inconclusive = small, poorly fitted or top-dose-only effect; inactive = flat fitted curve, though single readings scatter.

Biological target: Voltage-gated inwardly rectifying potassium channel KCNH2 (Homo sapiens) (UniProt Q12809)
Assay: qHTS Assay for Small Molecule Inhibitors of the Human hERG Channel Activity (AID 588834);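 note: lower thallium flux fluorescence means stronger hERG block; nearly all actives have a fitted effect of over 50% in size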; for activity change, negative = inhibition: top concentration of the series differs between compounds
Conditions: U2OS BacMam hERG, FluxOR thallium flux fluorescence; series mostly up to 46.1 µM; activity change, negative = inhibition: at the top concentration
Outline: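 Kinetic FDSS fluorescence; U2OS + hERG BacMam (~100 virus particles/cell); FluxOR Tl+ flux; ~10 min cpd; AC50 (Hill).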
% is set by controls: 0 for no effect and ±100 for the full control effect; potency is the fitted concentration of half-maximal effect.

Voltage-gated inwardly rectifying potassium channel KCNH2 (Homo sapiens), sequence (Q12809 whole entry, looked up): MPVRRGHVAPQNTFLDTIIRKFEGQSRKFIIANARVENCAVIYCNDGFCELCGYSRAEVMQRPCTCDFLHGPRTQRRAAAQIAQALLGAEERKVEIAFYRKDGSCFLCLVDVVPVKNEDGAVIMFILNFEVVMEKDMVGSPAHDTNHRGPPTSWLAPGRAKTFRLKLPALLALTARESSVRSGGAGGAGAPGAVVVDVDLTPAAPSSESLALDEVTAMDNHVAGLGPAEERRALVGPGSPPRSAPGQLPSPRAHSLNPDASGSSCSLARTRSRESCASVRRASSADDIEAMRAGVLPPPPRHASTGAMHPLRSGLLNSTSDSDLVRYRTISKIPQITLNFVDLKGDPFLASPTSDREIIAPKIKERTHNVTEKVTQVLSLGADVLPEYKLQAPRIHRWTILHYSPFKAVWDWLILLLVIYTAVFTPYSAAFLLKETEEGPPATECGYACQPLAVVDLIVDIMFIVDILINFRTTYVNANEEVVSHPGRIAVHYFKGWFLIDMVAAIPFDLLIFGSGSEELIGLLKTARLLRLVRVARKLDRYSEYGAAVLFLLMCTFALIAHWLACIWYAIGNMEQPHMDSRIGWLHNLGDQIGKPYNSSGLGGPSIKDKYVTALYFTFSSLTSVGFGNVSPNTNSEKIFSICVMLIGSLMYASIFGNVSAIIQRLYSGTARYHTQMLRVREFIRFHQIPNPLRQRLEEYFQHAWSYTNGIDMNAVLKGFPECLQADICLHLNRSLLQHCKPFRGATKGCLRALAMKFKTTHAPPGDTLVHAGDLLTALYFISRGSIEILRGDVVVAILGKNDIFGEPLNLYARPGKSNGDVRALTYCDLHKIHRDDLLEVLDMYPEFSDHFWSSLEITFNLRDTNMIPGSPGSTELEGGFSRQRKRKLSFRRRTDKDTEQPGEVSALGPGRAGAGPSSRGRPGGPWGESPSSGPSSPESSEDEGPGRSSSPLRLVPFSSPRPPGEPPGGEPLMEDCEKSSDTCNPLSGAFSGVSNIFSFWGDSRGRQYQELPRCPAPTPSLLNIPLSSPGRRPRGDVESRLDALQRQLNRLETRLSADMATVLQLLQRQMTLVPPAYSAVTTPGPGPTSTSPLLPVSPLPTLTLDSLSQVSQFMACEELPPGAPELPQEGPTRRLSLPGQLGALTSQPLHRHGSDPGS

| SMILES | activity change, negative = inhibition | Potency |
| --- | --- | --- |
| NC[C@H]1O[C@H](O[C@H]2[C@H](O[C@@H]3O[C@H](CO)[C@@H](O)[C@H]3O)C(O)[C@H](N)C[C@@H]2N)[C@H](N)[C@@H](O)[C@@H]1O (some centres undefined) | -0.771% [at 20.6 µM] | – |
| CC1(C)O[C@@H]2C[C@H]3[C@@H]4CCC5=CC(=O)CC[C@]5(C)[C@@]4(F)[C@@H](O)C[C@]3(C)[C@]2(C(=O)CCl)O1 | 0.0479% [at 20.6 µM] | – |
| C[C@]12C=CC(=O)C=C1CC[C@@H]1[C@@H]2[C@@H](O)C[C@@]2(C)[C@H]1CC[C@]2(O)C(=O)CO | -0.49% | – |
| CCOC(=O)[C@H](CCc1ccccc1)N[C@@H](C)C(=O)N1Cc2ccccc2C[C@H]1C(=O)O | 1.08% | – |
| N[C@@H](CCC(=O)N[C@@H](CS)C(=O)NCC(=O)O)C(=O)O | -1.99% | – |
| COc1cccc(OC)c1C(=O)N[C@@H]1C(=O)N2[C@@H]1SC(C)(C)[C@@H]2C(=O)O | -3.09% | – |
| OC[C@@H](O)[C@@H](O[C@@H]1O[C@H](CO)[C@H](O)[C@H](O)[C@H]1O)[C@H](O)[C@@H](O)CO | 4.93% | – |
| NC(=O)c1cc[n+](CC2=C(C(=O)[O-])N3C(=O)[C@@H](NC(=O)Cc4cccs4)[C@H]3SC2)cc1 | -16.9% [at 20.6 µM] | – |
| C[C@]12CC[C@H]3[C@@H](CCC4=CC(=O)CC[C@@]43C)[C@@H]1CC[C@@H]2C(=O)CO | -0.156% [at 20.6 µM] | – |
| COc1cc(/C=C/C(=O)O[C@H]2CC[C@]34C[C@]35CC[C@]3(C)[C@@H]([C@H](C)CCC=C(C)C)CC[C@@]3(C)[C@@H]5CC[C@H]4C2(C)C)ccc1O | 6.22% | – |
| Nc1nc2ncc(CNc3ccc(C(=O)N[C@@H](CCC(=O)O)C(=O)O)cc3)nc2c(=O)[nH]1 | 24.3% | – |
| CC(=O)OCC(=O)[C@@]12N=C(C)O[C@@H]1C[C@H]1[C@@H]3CCC4=CC(=O)C=C[C@]4(C)[C@H]3[C@@H](O)C[C@@]12C | 20.1% | – |
| C#C[C@]1(O)CC[C@H]2[C@@H]3CCC4=CC(=O)CC[C@@H]4[C@H]3CC[C@@]21C | 3.72% | – |
| COc1cc2c(cc1OC)[C@@H]1CC(=O)[C@@H](CC(C)C)CN1CC2 | -10.7% | – |
| CC1(C)O[C@@H]2C[C@H]3[C@@H]4C[C@H](F)C5=CC(=O)C=C[C@]5(C)[C@H]4[C@@H](O)C[C@]3(C)[C@]2(C(=O)CO)O1 | -3.53% [at 20.6 µM] | – |
| OC[C@H]1O[C@@H](n2cnc3c(=S)nc[nH]c32)[C@H](O)[C@@H]1O | 4.82% | – |
| COc1ccc(OC)c(C(O)CNC(=O)CN)c1 (centres undefined) | 1.56% [at 20.6 µM] | – |

| SMILES | activity change, negative = inhibition | Potency |
| --- | --- | --- |
| C/C=C/c1ccc(OC)cc1 | -8.76% | – |
| CN1CCCC(CC2c3ccccc3Sc3ccccc32)C1 (centres undefined) | – | 4.47 µM (active) |
| CCCSS/C(CCO)=C(\C)N(C=O)Cc1cnc(C)nc1N | – | 11.2 µM (active) |
| CC(Cc1ccccc1)(NC(=O)CN)c1ccccc1 (centres undefined) | 19.6% | – |
| CN(C)CC/C=C1/c2ccccc2COc2ccc(CC(=O)O)cc21 | -2.31% | – |
| CC1(C)O[C@@H]2[C@@H](CO[C@@]3(COS(N)(=O)=O)OC(C)(C)O[C@@H]23)O1 | -13.9% | – |
| CC[C@@H](CO)NCCN[C@@H](CC)CO | 22.1% [at 20.6 µM] | – |
| NC(=O)CC[C@@H]1NC(=O)[C@H](Cc2ccccc2)NC(=O)[C@H](Cc2ccc(O)cc2)NC(=O)CCSSC[C@@H](C(=O)N2CCC[C@H]2C(=O)N[C@@H](CCCN=C(N)N)C(=O)NCC(N)=O)NC(=O)[C@H](CC(N)=O)NC1=O | 4.89% | – |
| C[C@H](CCC(=O)O)[C@H]1CC[C@H]2[C@@H]3C(=O)C[C@@H]4CC(=O)CC[C@]4(C)[C@H]3CC(=O)[C@]12C | 15.5% | – |
| CC(=O)OCC(=O)[C@@]12OC(C)(C)O[C@@H]1C[C@H]1[C@@H]3C[C@H](F)C4=CC(=O)C=C[C@]4(C)[C@@]3(F)[C@@H](O)C[C@@]12C | -4.35% [at 20.6 µM] | – |
| CCCCC(=O)O[C@]1(C(=O)CO)CC[C@H]2[C@@H]3CCC4=CC(=O)CC[C@]4(C)[C@H]3[C@@H](O)C[C@@]21C | 2.28% | – |
| C[C@]12CC[C@@H]3c4ccc(O)cc4CC[C@H]3[C@@H]1C[C@@H](O)[C@@H]2O | -0.14% | – |
| CCN(CCCCOC(=O)c1ccc(OC)c(OC)c1)C(C)Cc1ccc(OC)cc1 (centres undefined) | – | 2.24 µM (active) |
| CC(=O)CC(c1ccc([N+](=O)[O-])cc1)c1c(O)c2ccccc2oc1=O (centres undefined) | -4.98% [at 20.6 µM] | – |
| O=C(OCC(O)CO)c1ccccc1Nc1ccnc2cc(Cl)ccc12 (centres undefined) | -30.9% [at 20.6 µM] | – |
| C[C@]12CCC(=O)C=C1[C@@H]1C[C@@H]1[C@H]1[C@@H]3[C@@H]4C[C@@H]4[C@@]4(CCC(=O)O4)[C@@]3(C)CC[C@@H]12 | -1.76% | – |
| CCCC(=O)O[C@]1(C(=O)CO)CC[C@H]2[C@@H]3CCC4=CC(=O)CC[C@]4(C)[C@H]3[C@@H](O)C[C@@]21C | -1.67% | – |
